# Reference: PubChem BioAssay AID1159580 (chemical genetic matrix, 2015)
# Several values for one entry are separate records, joined by “and”; a condition that tells them apart may be missing. Equal values may be shown once. About 2,000 (36%) of roughly 5,500 compounds were called active. Another 18% or so got no clear call; they are omitted. This is one part of the list. Values without a mark were called inactive. Rule as the data show it: active = normalized growth mostly below about 0.91 (no sharp cut-off); inconclusive = no clear call, values can overlap the other calls; inactive = mostly above about 0.92.
# Assay: chemical genetic growth profiling, strain panel (AID 1159580);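 also: tested at 20 µM; growth read once vehicle control cultures reached saturation at 30 °C; 1 = growth at the plate median or of vehicle wells; lower values mean less growth of the strain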
# Conditions: S. cerevisiae deletion strains, growth OD
smiles,measurement,setting,value
O=C(O[C@@H]1Cc2c(O)cc(O)cc2O[C@@H]1c1ccc(O)c(O)c1)c1cc(O)c(O)c(O)c1,normalized growth,"locus YAL021C, strain ccr4, hits give low values",0.925
same,normalized growth,"locus YAL026C, strain drs2, hits give low values",0.923
same,normalized growth,"locus YAL030W, strain snc1, hits give low values",1.01
same,normalized growth,"locus YBL061C, strain skt5, hits give low values",0.955
same,normalized growth,"locus YBR009C, strain hhf1, hits give low values",0.973
same,normalized growth,"locus YBR021W, strain FUR4, hits give low values",0.999
same,normalized growth,"locus YBR023C, strain chs3, hits give low values",0.86 (active)
same,normalized growth,"locus YBR171W, strain sec66, hits give low values",1.04
same,normalized growth,"locus YBR229C, strain ROT2, hits give low values",0.987
same,normalized growth,"locus YBR231C, strain swc5, hits give low values",0.817 (active)
same,normalized growth,"locus YBR279W, strain paf1, hits give low values",0.986
same,normalized growth,"locus YCL011C, strain gbp2, hits give low values",0.961
same,normalized growth,"locus YCL016C, strain dcc1, hits give low values",0.966
same,normalized growth,"locus YCL029C, strain bik1, hits give low values",0.975
same,normalized growth,"locus YCL061C, strain MRC1, hits give low values",0.986
same,normalized growth,"locus YCL069W, strain vba3, hits give low values",1
same,normalized growth,"locus YCR088W, strain abp1, hits give low values",1.03
same,normalized growth,"locus YDL005C, strain med2, hits give low values",1.04
same,normalized growth,"locus YDL035C, strain GPR1, hits give low values",0.853 (active)
same,normalized growth,"locus YDL040C, strain nat1, hits give low values",1.03
same,normalized growth,"locus YDL074C, strain BRE1, hits give low values",0.854
same,normalized growth,"locus YDL101C, strain DUN1, hits give low values",0.939
same,normalized growth,"locus YDL185W, strain tfp1, hits give low values",1.01
same,normalized growth,"locus YDL192W, strain arf1, hits give low values",0.993
same,normalized growth,"locus YDR001C, strain nth1, hits give low values",1.02
same,normalized growth,"locus YDR069C, strain doa4, hits give low values",0.833 (active)
same,normalized growth,"locus YDR101C, strain arx1, hits give low values",1.01
same,normalized growth,"locus YDR137W, strain rgp1, hits give low values",0.975
same,normalized growth,"locus YDR150W, strain NUM1, hits give low values",0.961
same,normalized growth,"locus YDR159W, strain sac3, hits give low values",1.12
same,normalized growth,"locus YDR162C, strain NBP2, hits give low values",0.771 (active)
same,normalized growth,"locus YDR195W, strain ref2",1.1
same,normalized growth,"locus YDR297W, strain sur2, hits give low values",0.966
same,normalized growth,"locus YDR318W, strain mcm21, hits give low values",1.02
same,normalized growth,"locus YDR334W, strain swr1, hits give low values",0.935
same,normalized growth,"locus YDR335W, strain msn5, hits give low values",0.981
same,normalized growth,"locus YDR388W, hits give low values",1.01
same,normalized growth,"locus YDR392W, strain spt3, hits give low values",1.01
same,normalized growth,"locus YDR502C, strain sam2, hits give low values",1.02
same,normalized growth,"locus YEL003W, strain gim4, hits give low values",0.981
same,normalized growth,"locus YEL037C, strain rad23, hits give low values",0.984
same,normalized growth,"locus YEL061C, strain CIN8 (second series), hits give low values",1.03
same,normalized growth,"locus YEL061C, strain CIN8, hits give low values",0.947
same,normalized growth,"locus YER015W, strain faa2, hits give low values",0.808 (active)
same,normalized growth,"locus YER016W, strain bim1, hits give low values",1.03
same,normalized growth,"locus YER110C, hits give low values",1.03
same,normalized growth,"locus YER111C, strain swi4, hits give low values",0.986
same,normalized growth,"locus YER155C, strain BEM2 (second series), hits give low values",1.01
same,normalized growth,"locus YER155C, strain BEM2, hits give low values",1.04
same,normalized growth,"locus YER167W, strain BCK2, hits give low values",0.995
same,normalized growth,"locus YFR010W, strain ubp6, hits give low values",0.961
same,normalized growth,"locus YGL078C, strain dbp3, hits give low values",1.03
same,normalized growth,"locus YGL086W, strain mad1, hits give low values",0.954
same,normalized growth,"locus YGL167C, strain pmr1, hits give low values",1.02
same,normalized growth,"locus YGL173C, strain kem1, hits give low values",0.848 (active)
same,normalized growth,"locus YGL227W, strain vid30, hits give low values",1.05
same,normalized growth,"locus YGL240W, strain doc1, hits give low values",1.04
same,normalized growth,"locus YGL248W, strain PDE1, hits give low values",0.941
same,normalized growth,"locus YGL253W, strain hxk2, hits give low values",0.979
same,normalized growth,"locus YGR135W, strain pre9, hits give low values",1.02
same,normalized growth,"locus YGR252W, strain gcn5, hits give low values",1.01
same,normalized growth,"locus YHR013C, strain ard1, hits give low values",0.852
same,normalized growth,"locus YHR027C, strain rpn1, hits give low values",0.699 (active)
same,normalized growth,"locus YHR030C, strain SLT2, hits give low values",0.965 and 0.994
same,normalized growth,"locus YHR079C, strain IRE1 (second series), hits give low values",1.02
same,normalized growth,"locus YHR079C, strain IRE1, hits give low values",0.996
same,normalized growth,"locus YHR094C, strain hxt1, hits give low values",1.03
same,normalized growth,"locus YHR129C, strain ARP1, hits give low values",0.931
same,normalized growth,"locus YHR142W, strain chs7, hits give low values",0.851 (active)
same,normalized growth,"locus YHR200W, strain rpn10, hits give low values",1
same,normalized growth,"locus YIL066C, strain RNR3, hits give low values",0.793 (active)
same,normalized growth,"locus YIL073C, strain SPO22, hits give low values",0.665 (active)
same,normalized growth,"locus YIL125W, strain kgd1, hits give low values",1
same,normalized growth,"locus YIR030C, strain dcg1, hits give low values",1.04
same,normalized growth,"locus YJL092W, strain hpr5, hits give low values",1.04
same,normalized growth,"locus YJL095W, strain BCK1 (second series), hits give low values",0.997
same,normalized growth,"locus YJL095W, strain BCK1, hits give low values",0.898 and 0.984
same,normalized growth,"locus YJL115W, strain asf1, hits give low values",1.03
same,normalized growth,"locus YJL129C, strain trk1, hits give low values",1.06
same,normalized growth,"locus YJL134W, strain LCB3, hits give low values",0.98
same,normalized growth,"locus YJL154C, strain vps35, hits give low values",1.03
same,normalized growth,"locus YJL164C, strain tpk1, hits give low values",0.966
same,normalized growth,"locus YJL166W, strain qcr8, hits give low values",0.922
same,normalized growth,"locus YJL168C, strain set2, hits give low values",1.03
same,normalized growth,"locus YJL187C, strain SWE1 (second series), hits give low values",0.854 (active)
same,normalized growth,"locus YJL187C, strain SWE1, hits give low values",0.988
